# The source made the active and inactive calls. Cut-off read from the data, not from the text of the source: active = log2 fold change growth below about -1.8; inactive = the rest.
# Experiment: anthelmintic activity against nematode growth – whole organism, log2 fold change (AID 1259336);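 note: growth scored by imaging after five days at 20 °C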
# Settings: C. elegans growth, anthelmintic screen; stronger effect = lower value
row,SMILES,log2 fold change growth
1,c1ccc(C[C@@H]2CN(c3nccc(Oc4ccc(-n5ccnc5)cc4)n3)CCN2)cc1,0.11 (inactive)
2,C[C@H](C(N)=O)N1CCCC[C@@H]1c1ccc(OCc2cccc(F)c2)cc1,-0.0568 (inactive)
3,CCOC(=O)NC(=O)c1ccsc1NC(=O)c1nc2ccccc2s1,-3.88 (inactive)
4,CCCn1c(NC(=O)c2ccc3ccccc3n2)nc2ccccc21,-0.0431 (inactive)
5,O=C(NC1CCCCC1)N1CCN(Cc2ccc3c(c2)OCO3)CC1,-0.153 (inactive)
6,COc1ccc2nc(C)cc(OCC(=O)Nc3ccccc3OC)c2c1,0.165 (inactive)
7,COc1cc(N[C@@H](C)CCCN)c2ncccc2c1,-0.0147 (inactive)
8,O=C1[C@@H](Oc2ccccc2)[C@@H](c2ccc(Cl)cc2)N1CCn1cnc2c(NCc3ccccc3)ncnc21,-0.167 (inactive)
9,COc1cc(OC)cc(C(=O)NC[C@H]2Cc3cc(Cl)cc(-c4ccncc4)c3O2)c1,-1.17 (inactive)
10,Cc1cc(Nc2ccncc2)n2nc(C)c(-c3ccccc3Cl)c2n1,-0.496 (inactive)
11,Nc1ncnc2c1c(-c1cnc3ccccc3c1)nn2CC1CCNCC1,0.195 (inactive)
12,C[C@H](Oc1cccc(Cl)c1)C(=O)Nc1ccc2oc(-c3ccncc3)nc2c1,0.206 (inactive)
13,O=C(c1cc2ccccc2o1)N1CCN(Cc2ccc3c(c2)OCO3)CC1,0.212 (inactive)
14,CC(C)=CCC/C(C)=C\CNCCNC1C2CC3CC(C2)CC1C3 (stereo not drawn),0.423 (inactive)
15,CN1CCC(NCc2cccc(-c3ccc(S(=O)(=O)NCc4ccccc4)cc3)c2)CC1,0.364 (inactive)
16,CCOC(=O)c1noc(N)c1-c1ccccc1,0.292 (inactive)
17,O=C(Nc1nnc(-c2ccc(Cl)s2)o1)c1ccc(Cl)s1,0.518 (inactive)
18,CC(=O)NC[C@H]1CN(c2ccc(N3CCSCC3)c(F)c2)C(=O)O1,0.00512 (inactive)
19,c1ccc(Oc2ccc(-c3cc(C4CCOCC4)[nH]n3)cc2)cc1,-0.254 (inactive)

row,SMILES,log2 fold change growth
1,COc1ccc(N(CCc2cccc(C)n2)C(C)=O)cc1,0.0749 (inactive)
2,Cc1ccc(S(=O)(=O)N2CCN(C(=O)c3cc(-c4ccccc4)n[nH]3)CC2)cc1,-0.371 (inactive)
3,C[C@]1(COc2ccc(N3CCC(Oc4ccc(OC(F)(F)F)cc4)CC3)cc2)Cn2cc([N+](=O)[O-])nc2O1,0.162 (inactive)
4,O=S(=O)(c1ccc(Cl)cc1)N1CCN(C(=S)NCc2ccco2)CC1,-0.203 (inactive)
5,Cc1ccccc1CN1CCC(O)(c2ccc(Cl)c(C(F)(F)F)c2)CC1,0.151 (inactive)
6,CC(C)n1ncc2c(C(=O)NC[C@@H](c3cccs3)N3CCOCC3)cc(-c3ccccc3)nc21,-2.7 (active)
7,O=C(NCc1ccoc1)N1CCN(Cc2ccc3c(c2)OCO3)CC1,0.212 (inactive)
8,Cc1ccccc1C(=O)N1NC(=Nc2ccccc2)SC1(C)C,-0.306 (inactive)
9,O=C(NCCc1c[nH]c2ccccc12)c1cc2ccccc2oc1=O,0.481 (inactive)
10,CNC(=O)c1nn(C)c2c1C(C)(C)Cc1cnc(Nc3ccc(N4CCN(C)CC4)cc3)nc1-2,0.103 (inactive)
11,CC(C)(C)OC(=O)N1CCN(c2cc(-c3ccc(Oc4ccccc4)cc3)[nH]n2)CC1,-0.56 (inactive)
12,CC(=O)N1CCc2cc3nc(C)cc(C)c3cc21,0.139 (inactive)
13,O=C([C@H](Cc1c[nH]c2ccccc12)NS(=O)(=O)c1ccc(Cl)cc1)N1CCCCC1,-0.129 (inactive)
14,O=C(NC1CC1)c1ccc(N2CCC(Cc3ccccc3)CC2)nc1,0.0189 (inactive)
15,Cc1cc(C(=O)Nc2ccc(-c3ccccc3)cc2)no1,-3.09 (active)
16,CN(C)c1cc(NC(=O)Nc2ccccc2)c2ccccc2n1,0.272 (inactive)
17,CC[C@@H]([C@H](C)O)n1ncn(-c2ccc(N3CCN(c4ccc(OC[C@@H]5CO[C@@](Cn6cncn6)(c6ccc(F)cc6F)C5)cc4)CC3)cc2)c1=O,-1.34 (inactive)
18,O=C(Nc1ccc2c(c1)B(O)OC2)c1ccccc1C(F)(F)F,-8.94 (active)
19,CCCCS(=O)(=O)Nc1ccc2cnn(C)c2c1,0.414 (inactive)

# — PubChem BioAssay AID1259336 (Sattelle Laboratory, UCL Respiratory, Division of Medicine, …, 2017)
